Experimental data: publication PMC5540273 (PLoS ONE, 2017)
“And” between values parts separate entries of the source, which are not always exact repeats. Equal entries are not always repeated. Where two headings read alike, the source gives them in different places.

What was measured:
[1] = test system: IRAK4; settings: n = 1
[2] = test system: ITK; settings: n = 1
[3] = test system: JAK1(JH1domain-catalytic); settings: n = 1
[4] = test system: JAK1(JH2domain-pseudokinase); settings: concentration: 1 μM, replicates: in singlicate; n = 1
[5] = test system: JAK2(JH1domain-catalytic); settings: n = 1
[6] = test system: JAK3(JH1domain-catalytic); settings: concentration: 1 μM, replicates: in singlicate; n = 1
[7] = test system: T1, JNK1; settings: n = 1
T1 construct: gene MAPK8

[8] = test system: T2, JNK2; settings: n = 1
T2 construct: gene MAPK9

[9] = test system: T3, JNK3; settings: n = 1
T3 construct: gene MAPK10

[10] = test system: KIT-autoinhibited; settings: n = 1
[11] = concentration: 1 μM,replicates: in singlicate, 1 µM
[12] = concentration: 1 μM, replicates: in singlicate
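Note: KINOMEscan kinase panel screen.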

Row | SMILES | %Inh [1, 11] | %Inh [2, 11] | %Inh [3, 11] | %Inh [4] [%] | %Inh [5, 11] | %Inh [6] [%] | %Inh [7, 11] | %Inh [8, 11] | %Inh [9, 11] | %Inh [10, 11] | %Inh [1, 12] [%] | %Inh [2, 12] [%] | %Inh [3, 12] [%] | %Inh [5, 12] [%] | %Inh [7, 12] [%] | %Inh [8, 12] [%] | %Inh [9, 12] [%] | %Inh [10, 12] [%]
1 | CSc1nn2c(=O)cc(N3CCOCC3)nc2n1Cc1cccc(C(F)(F)F)c1C [GSK2363608] | 12% and 18% | 2% and 12% | 13% and 30% | 0 | 100% and 0% | 0 | 2% and 16% | 15% and 5% | 7% and 3% | 2% and 0% | – | – | – | – | – | – | – | –
2 | Fc1cccc(COc2nnc(-c3ccc4c(c3)CCO4)o2)c1 | – | – | – | 10 | – | 5 | – | – | – | – | 5 | 23 | 0 | 0 | 6 | 0 | 0 | 0
3 | Nc1ncnc2[nH]c(-c3ccccc3)nc12 [AH5015] | – | – | – | 34 | – | 0 | – | – | – | – | 52 | 12 | 8 | 47 | 9 | 16 | 15 | 14
4 | CS(=O)(=O)c1ccc(-c2c(-c3ncn[nH]3)sc(N3CCOCC3)c2C#N)cc1 | – | – | – | 56 | – | 2 | – | – | – | – | 0 | 6 | 0 | 0 | 25 | 0 | 0 | 49
5 | Cc1cc(N2Cc3ccccc3C2)nc(Nc2ccc(S(=O)(=O)N3CCOCC3)cc2)n1.Cl [GSK1669917] | – | – | – | 0 | – | 0 | – | – | – | – | 0 | 0 | 11 | 0 | 3 | 13 | 1 | 3
6 | Cl.NC(=O)c1cccc(Nc2nccc(Nc3ccc(Oc4cccc(Cl)c4)c(Cl)c3)n2)c1 [GW659008] | – | – | – | 0 | – | 0 | – | – | – | – | 0 | 0 | 15 | 84 | 22 | 20 | 10 | 0
7 | COC(=O)c1c(-c2ccccc2)c2cc(OC)ccc2c(=O)n1Cc1ccccc1 | – | – | – | 0 | – | 0 | – | – | – | – | 10 | 9 | 10 | 0 | 66 | 68 | 85 | 6
8 | Cc1cccc(-c2nc(Nc3cccc(C(N)=O)c3)c3ccccc3n2)n1 [GW876019] | – | – | – | 78 | – | 15 | – | – | – | – | 4 | 8 | 0 | 12 | 0 | 0 | 0 | 10
9 | Cn1cncc1-c1ccc2ncnc(Nc3ccc(OCc4ccccc4)cc3)c2c1 [GW320571] | – | – | – | 22 | – | 0 | – | – | – | – | 2 | 14 | 18 | 0 | 18 | 6 | 4 | 0
10 | CN1C(=O)C(Nc2ccc(Cl)c(C(=O)O)c2)=C(c2ccc(Cl)cc2)C1=O [SB-404290] | – | – | – | 17 | – | 0 | – | – | – | – | 0 | 4 | 0 | 8 | 26 | 2 | 7 | 0
11 | COc1cc(Nc2nccc(N3CCC(NC(=O)Nc4cc(C)ccc4C)C3)n2)cc(OC)c1OC (stereo not drawn) [GSK1379762] | – | – | – | 0 | – | 0 | – | – | – | – | 16 | 30 | 5 | 76 | 24 | 2 | 11 | 0
12 | CC(C)(C)c1ccc(C(=O)Nc2cn3cc(Cl)ccc3n2)cc1 | – | – | – | 7 | – | 0 | – | – | – | – | 0 | 0 | 0 | 1 | 0 | 0 | 0 | 42
13 | NC(=O)c1nnc2ccccc2c1N | – | – | – | 37 | – | 65 | – | – | – | – | 33 | 64 | 4 | 58 | 27 | 17 | 13 | 19
14 | COc1ccc(C2=C(Nc3cccc(C(=O)O)c3)C(=O)NC2=O)cc1 [SB-390765] | – | – | – | 18 | – | 0 | – | – | – | – | 0 | 0 | 0 | 12 | 41 | 32 | 33 | 14
15 | COc1ccc2nc(-c3cccc(C)n3)nc(Nc3ccncc3)c2c1 [GSK204919] | – | – | – | 80 | – | 0 | – | – | – | – | 0 | 13 | 0 | 10 | 0 | 60 | 36 | 0
16 | Cc1cccc(-c2nc(Nc3ccncc3)c3ccccc3n2)n1 [GW855857] | – | – | – | 74 | – | 0 | – | – | – | – | 0 | 24 | 0 | 0 | 0 | 6 | 21 | 0
17 | Cc1ccc(C(=O)Nc2ccc(Nc3ccnc4cc(-c5ccccn5)ccc34)cc2O)cc1.Cl [GW440146] | – | – | – | 0 | – | 0 | – | – | – | – | 9 | 0 | 16 | 5 | 5 | 15 | 0 | 17
18 | Cc1cc(NCC(c2ccccc2)c2ccccc2)nc(NCc2ccc(C(F)(F)F)cc2)n1 [GW497681] | – | – | – | 0 | – | 0 | – | – | – | – | 8 | 0 | 10 | 0 | 0 | 0 | 0 | 0
